# Only some compounds are listed: those with a hit (about 12% of all), similar ones and a draw of the others.
# PLK1 PBD block – qHTS for Inhibitors of PLK1-PDB (polo-like kinase 1 - polo-box domain): Primary Screen; Serine/threonine-protein kinase PLK1 (Homo sapiens), P53350; Plk1 PBD binding of FITC phosphopeptide, fluorescence polarization; Potency, µM, most hits filed as inhibitors; 360,000 compounds, 2.8% hits; also: series mostly up to about 57 µM; nearly all actives have a fitted effect of over 65% in size
# Gal4-VP16 FLuc – VP16 counterscreen qHTS for inhibitors of ROR gamma transcriptional activity | 310,000 compounds, 3.5% hits | AID 2546, 2010 | Potency, µM (titrated, usually from 53.6 µM), usual class: inhibitors | Drosophila S2 Gal4-VP16 UAS-luciferase, luminescence, 20 h;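 also: Gal4-VP16 expression switched on by copper sulfate through the metallothionein promoter; nearly all actives have a fitted effect of over 50% in size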
# Sfp PPTase inh – qHTS Assay for Inhibitors of Bacillus subtilis Sfp phosphopantetheinyl transferase (PPTase). Biochemical Sfp PPTase activity, qHTS. Potency, µM, usual class: inhibitors. 310,000 compounds, 3.5% hits. 4'-phosphopantetheinyl transferase ffp (Bacillus subtilis), Q9F4F7;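 also: the enzyme is Sfp with the accession as filed and its product quenches rhodamine fluorescence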
#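 Reaction rates are the 30-min fluorescence difference (ex 525, em 598 nm) in wells containing 15 nM Sfp, 5 uM rhodamine-CoA and 12.5 uM BHQ-2-YbbR at pH 7.6 with 10 mM MgCl2.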
# ALDH1A1 inh – qHTS Assay for Inhibitors of Aldehyde Dehydrogenase 1 (ALDH1A1). Potency, µM (doses to about 75.3 µM), most hits filed as inhibitors. Aldehyde dehydrogenase 1A1 (Homo sapiens), P00352. Purified ALDH1A1, NADH fluorescence, propionaldehyde substrate. AID 1030, 2008. 220,000 compounds, 7.3% hits; active = well fitted inhibition curve with a large enough effect, not every such curve was filed as active; inconclusive = small, poorly fitted or top-dose-only effect, or another doubt; inactive = no such curve, though single readings can be large or run the other way
# RORg inh – qHTS for inhibitors of ROR gamma transcriptional activity; Potency, µM (series often up to 53.6 µM), actives largely listed as inhibitors; 310,000 compounds, 5.4% hits; AID 2551, 2010; Drosophila S2 Gal4-RORgamma UAS-luciferase reporter, 20 h; Nuclear receptor ROR-gamma (Mus musculus), P51450; also: nearly all actives have a fitted effect of over 60% in size
# Target sequence (P51450 whole entry, looked up, the tested form may be a part): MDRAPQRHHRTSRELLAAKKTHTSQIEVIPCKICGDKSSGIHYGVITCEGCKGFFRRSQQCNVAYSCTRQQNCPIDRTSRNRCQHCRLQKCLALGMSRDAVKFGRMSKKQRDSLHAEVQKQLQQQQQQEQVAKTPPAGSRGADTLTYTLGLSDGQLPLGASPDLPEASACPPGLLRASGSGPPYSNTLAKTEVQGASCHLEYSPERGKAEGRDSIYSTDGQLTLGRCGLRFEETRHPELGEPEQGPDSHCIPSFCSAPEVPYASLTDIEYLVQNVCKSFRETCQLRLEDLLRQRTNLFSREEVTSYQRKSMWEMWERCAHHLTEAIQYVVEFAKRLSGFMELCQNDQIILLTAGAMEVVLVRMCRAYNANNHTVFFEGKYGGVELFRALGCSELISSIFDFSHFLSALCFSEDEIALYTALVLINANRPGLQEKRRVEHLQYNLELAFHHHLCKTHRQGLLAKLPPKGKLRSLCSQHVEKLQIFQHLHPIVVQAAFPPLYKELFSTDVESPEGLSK
#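 A Gal4/UAS one-hybrid system in insect cells: metallothionein-promoter Gal4–ROR gamma fusion plus Photinus luciferase reporter. Copper sulfate 700 uM final, 20 hr ambient incubation, luminescent detection after 10 min with reagent.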
# A number is an active result; n = inactive; u = inconclusive; x = no result shown; [ ] = remark or other dose. Unless noted, calls follow the shape of the dose curve; as a rule, active = well fitted curve in the direction sought with a large enough effect; inconclusive = small, poorly fitted or top-dose-only effect, or another doubt; inactive = no such curve, though single readings can be large; an effect the other way counts as inactive or inconclusive.
SMILES,PLK1 PBD block,Gal4-VP16 FLuc,Sfp PPTase inh,ALDH1A1 inh,RORg inh
Cc1nc(-c2ccc(NC(=O)c3ccco3)cc2)cs1,n,4.47µM,n,x,3.55µM
O=C(NCc1ccncc1)[C@@H]1CCCN1C(=O)[C@H]1CCCN1C(=O)c1c(F)cccc1F,n,x,x,x,x
CN(Cc1nccn1C)C(=O)c1cc(COc2cccc(C(F)(F)F)c2)on1,n,n,n,x,u
COc1cc(C(O)P(=O)(OCC(C)C)OCC(C)C)cc(OC)c1OC (stereo not drawn),12µM,n,n,n,n
Nc1nonc1NC(=O)CSc1nc2ccccc2s1,u,n,n,u,n
CCOC(=O)N1CCN(C(=O)C[C@@H]2C[C@@]3(C(=O)OC)CCCCC=C3N(Cc3cccc4ccccc34)C2=O)CC1,n,x,x,x,x
Cc1ccc(NC(=S)/C(C#N)=C2/Nc3ccccc3S2)cc1,26.7µM,x,x,x,x
COc1ccccc1C/C(N)=N/OC(=O)c1ccc2c(c1)OCO2,n,u,n,n,0.89µM
CC(C)c1ccc(NC(=O)CSc2n[nH]c(=O)n2-c2ccc3c(c2)OCCO3)cc1,n,n,n,11.2µM,u
Cc1ccccc1OCCC(=O)OCC(=O)Nc1c(F)cccc1F,n,x,x,x,x
C#CCOC(=O)CCC(=O)NCCc1ccccc1,n,n,n,10µM,n
CNC(=O)/C(C#N)=C/c1cc(C)n(-c2ccc(N3CCOCC3)cc2)c1C,n,n,n,u,n
CC(=O)NC(c1cccc(F)c1)c1nc(-c2ccc(N(C)C)cc2)cs1 (stereo not drawn),n,x,x,x,x
CCc1ccc(NC(=O)CN(N=Nc2nonc2C)c2nonc2C)cc1,n,u,n,n,3.98µM
Cc1ccc(C(=O)O/N=C(\N)c2ccccn2)cc1,n,13µM,n,x,8.9µM
Oc1ccc(-n2nnnc2SCc2ccccc2Br)cc1,n,n,n,x,u
COC(=O)/C=C/C(=O)Nc1ccc(O)c(Cl)c1,n,u,n,13µM,u
O=[N+]([O-])c1ccc2c(c1)N([O-])C1(CCCCC1)[N+]2=O,11.9µM,n,7.08µM,x,n
O=[N+]([O-])c1ccccc1OCCOc1ccccc1[N+](=O)[O-],n,n,n,x,n
CN1CCc2c(sc(N)c2C(N)=O)C1,u,n,56µM,u,n
O=C(Oc1ccccc1)n1c(=S)oc2ccccc21,21µM,u,n,u,u
N#CC1=C(N)C(C#N)(C#N)C(c2cccnc2)C2CCCC=C12 (stereo not drawn),x,n,18µM,u,u
Oc1ccc(N=Nc2ccccc2)cc1,n,n,n,x,n
Cc1[nH]n(C(N)=S)c(=O)c1N=Nc1ccc(S(=O)(=O)N2CCCC2)cc1,n,1.3µM,u,32µM,0.28µM
C=CCOC(=O)C(=O)/C=C/c1coc2ccccc2c1=O,u,n,45µM,32µM,n
SMILES,PLK1 PBD block,Gal4-VP16 FLuc,Sfp PPTase inh,ALDH1A1 inh,RORg inh
Cc1ccc(C(=O)c2c(C)oc3c2C(=O)C(=O)c2ccccc2-3)cc1,u,3.55µM,50.1µM,20µM,5.01µM
c1ccc(Nc2c(-c3ccco3)nc3ccccn23)cc1,n,n,n,u,n[10 µM]
CCOC(=O)C1CCCN(C(=O)c2ccc(F)c(C)c2)CC1 (stereo not drawn),n,x,x,x,x
COc1cc2[nH]c(=S)nc(NCC3CCCO3)c2cc1OC (stereo not drawn),n,n,n,u,n
CCCOc1ccc(N2C(=O)CC(N3CCOCC3)C2=O)cc1 (stereo not drawn),n,u,n,25.1µM,n
COc1cccc(C(C2=C(O)CC(C)(C)CC2=O)C2C(=O)CC(C)(C)CC2=O)c1 (stereo not drawn),u,n,n,n,u
O=C(Cn1nc2ccccc2n1)N/N=C/c1cc(Cl)cc([N+](=O)[O-])c1O,n,14.1µM,n,14.1µM,1.78µM
O=C(CSc1nnc(-c2ccccc2)n1-c1ccc(Cl)cc1)NNC(=S)Nc1ccccc1,n,u,n,16µM,u
S=C(NCc1cccs1)Nc1ccccc1,n,u,n,u,10µM
COc1ccccc1NC(=O)CSC1CC(=O)N(c2ccc3c(c2)OCO3)C1=O (stereo not drawn),n,5µM,n,0.56µM,5.6µM
C[C@]12C[C@@](C)(C=C1/C=C/c1ccccc1)C(=O)C[C@H]2c1ccccc1,x,n,n,n,n
c1ccc(Cn2nnnc2C(c2ccccc2)N2CCN(c3nc4ccccc4s3)CC2)cc1 (stereo not drawn),n,n,n,11.2µM,n
CN1CCC(=O)N(C(CSc2ccc(Br)cc2)Cc2ccccc2)CC1 (stereo not drawn),x,n,n,x,n
CC(OC(=O)CC1Sc2ccccc2NC1=O)C(=O)N(C)Cc1ccccc1 (stereo not drawn),19µM,x,x,x,x
COC(=O)[C@@]12C[C@@H](CC(=O)N3CCCCC3)C(=O)N(Cc3ccccc3)C1=CCC(C)(C)C2,n,x,x,x,x
CC(=O)C1=C(C)NC(SCC(=O)c2ccc(Cl)cc2)=C(C#N)C1c1ccco1 (stereo not drawn),n,u,50µM,20µM,u
COc1ccc(-n2c(=O)c(-c3cc(F)cc(F)c3)nc3cnc(N(C)C)nc32)cc1,x,n,n,u,n
CCC(=O)N1CCN(c2ccc(NC(=O)c3ccc([N+](=O)[O-])o3)cc2)CC1,n,n,n,n,n
CCc1cc(C(=O)Nc2cc(S(=O)(=O)N3CCCCC3)ccc2N2CCN(C)CC2)sc1C,n,x,x,x,x
COC(=O)C1CCN(Cc2c(C(=O)N3C[C@@H](C)O[C@@H](C)C3)nc3ccc(Cl)cn23)CC1,n,n,n,x,n
CC(=O)NC(c1ccccc1)c1nc(-c2cccs2)cs1 (stereo not drawn),n,x,x,x,x
CNC(=S)NCCC(c1ccccc1)c1ccccc1,n,u,n,n,7.1µM
CCOc1ccc(C(=O)Nc2ccccc2N2CCN(C(=O)c3ccccc3)CC2)cc1[N+](=O)[O-],n,n,n,x,n
O=C(CCN1C(=O)C2CC=C(Cl)CC2C1=O)N1CCCCC1 (stereo not drawn),u,x,89µM,u,n[0.365 µM]
COc1cc(-c2cc(=O)c3c(O)c(OC)c(OC)c(OC)c3o2)cc(OC)c1OC,n,n,n,11µM,n
N/C(=N/O)c1nc(N2CCCC2)nc(N2CCCC2)n1,n,x,x,x,x
CC1=NN(C(N)=S)C(=O)C1N=Nc1ccccc1 (stereo not drawn),n,0.891µM,u,22.4µM,0.199µM
Cc1ccc(C(=O)O/N=C(\N)c2ccccn2)cc1C,n,11µM,n,x,8.9µM
CC(C(=O)NC1CCCC1)n1c(C2CC2)nc2ccccc21 (stereo not drawn),n,x,x,x,x
